Test results published in PubChem BioAssay (NCI).
About 83,000 compounds went through this panel and 20% of them were active in at least one assay; those are over-represented in the sample as a whole.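 Each cell line was grown in a 96-well plate and treated with one concentration of compound for 48 hours. Values below 10 were considered active.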 Calls of active or inactive are those of the source.

Key:
Assay in all cases: NCI-60 one-dose screen, 48 h (100 = growth as untreated, 0 = no growth, -100 = all killed)
Conditions in all cases: 10 µM unless noted
SR leukemia = tested on: SR leukemia
OVCAR-8 ovarian = tested on: OVCAR-8 ovarian
OVCAR-5 ovarian = tested on: OVCAR-5 ovarian
OVCAR-4 ovarian = tested on: OVCAR-4 ovarian
SK-OV-3 ovarian = tested on: SK-OV-3 ovarian
IGROV1 ovarian = tested on: IGROV1 ovarian
OVCAR-3 ovarian = tested on: OVCAR-3 ovarian
NCI/ADR-RES ovarian = tested on: NCI/ADR-RES ovarian
HS 578T breast = tested on: HS 578T breast

Measured: growth

COC(=O)Nc1ccc2ccc3c(NC(=O)OC)ccc4ccc1c2c43 (tested in a mixture with another compound)
inactive: SR leukemia 24.1% | OVCAR-8 ovarian 66.5% | OVCAR-5 ovarian 76.2% | OVCAR-4 ovarian 87.9% | SK-OV-3 ovarian 72% | IGROV1 ovarian 51.1% | OVCAR-3 ovarian 70.5% | NCI/ADR-RES ovarian 36.6%

CC1=C([Se]CC(OC(=O)[C@@H](CSSC(C)(C)C)NC(=O)C(C)(C)C)C(=O)NCCCCCC(=O)OCc2ccccc2)C(=O)c2ccccc2C1=O (stereo partly specified)
inactive: SR leukemia 29.2% | OVCAR-4 ovarian 14.5% | HS 578T breast 13.6%
active: OVCAR-8 ovarian 8.55% | OVCAR-5 ovarian -28.7% | SK-OV-3 ovarian -17.5% | IGROV1 ovarian -60.9% | OVCAR-3 ovarian 1.96% | NCI/ADR-RES ovarian -12.4%

CCCCCN1C(=O)CCC1=O
inactive: SR leukemia 107% | OVCAR-8 ovarian 94.4% | OVCAR-5 ovarian 98.2% | OVCAR-4 ovarian 114% | SK-OV-3 ovarian 110% | IGROV1 ovarian 110% | OVCAR-3 ovarian 103% | NCI/ADR-RES ovarian 102%

O=C1NC(=O)/C(=C/c2ccc(Cl)cc2Cl)N1
inactive: SR leukemia 93% | OVCAR-8 ovarian 101% | OVCAR-5 ovarian 106% | OVCAR-4 ovarian 97.4% | SK-OV-3 ovarian 98.9% | IGROV1 ovarian 106% | OVCAR-3 ovarian 105% | NCI/ADR-RES ovarian 106%

N/C(=N\C(N)=N\c1nc2ccccc2s1)c1ccnc(Cl)c1
active: OVCAR-3 ovarian 4.62%
inactive: SR leukemia 18.9% | OVCAR-8 ovarian 39.5% | OVCAR-5 ovarian 57.9% | OVCAR-4 ovarian 79.1% | SK-OV-3 ovarian 48.5% | IGROV1 ovarian 37.2% | HS 578T breast 25.7% | NCI/ADR-RES ovarian 18.3%

CC(=O)Nc1cc2c3c(cccc3c1)-c1ccccc1-2
inactive: SR leukemia 81.6% | OVCAR-8 ovarian 86.1% | OVCAR-5 ovarian 85.6% | OVCAR-4 ovarian 71.5% | SK-OV-3 ovarian 105% | IGROV1 ovarian 59% | OVCAR-3 ovarian 92.8% | HS 578T breast 112% | NCI/ADR-RES ovarian 84.5%

O=C1Nc2ccc(C(=O)O)c(O)c2C1=O
inactive: SR leukemia 105% | OVCAR-8 ovarian 107% | OVCAR-5 ovarian 95.3% | OVCAR-4 ovarian 112% | SK-OV-3 ovarian 110% | IGROV1 ovarian 111% | OVCAR-3 ovarian 113% | HS 578T breast 108% | NCI/ADR-RES ovarian 106%

O=C(Nc1ccccc1S)c1ccccc1
inactive: SR leukemia 82.6% | OVCAR-8 ovarian 105% | OVCAR-5 ovarian 123% | OVCAR-4 ovarian 98.4% | SK-OV-3 ovarian 115% | IGROV1 ovarian 107% | OVCAR-3 ovarian 112% | HS 578T breast 103% | NCI/ADR-RES ovarian 98.1%

O=[N+]([O-])c1ccc(N=Nc2c(Cl)cc(O)cc2Cl)cc1
inactive: OVCAR-5 ovarian 25.3% | OVCAR-4 ovarian 12.1% | SK-OV-3 ovarian 13.3%
active: SR leukemia 3.27% | OVCAR-8 ovarian 6.5% | IGROV1 ovarian 6.67% | OVCAR-3 ovarian -25.3% | HS 578T breast -20% | NCI/ADR-RES ovarian -19.7%

CC[C@@H](c1ccc(O)c(O)c1)[C@@H](CC)c1ccc(O)c(O)c1
inactive: SR leukemia 52.6% | OVCAR-8 ovarian 101% | OVCAR-5 ovarian 115% | OVCAR-4 ovarian 68.1% | SK-OV-3 ovarian 122% | IGROV1 ovarian 98.1% | OVCAR-3 ovarian 50.6% | NCI/ADR-RES ovarian 99.9%

CC(=O)N1N=C(c2ccc(C(F)(F)F)cc2)CC1c1ccc2c(c1)OCO2 (stereo unspecified)
inactive: SR leukemia 89.5% | OVCAR-8 ovarian 101% | OVCAR-5 ovarian 100% | OVCAR-4 ovarian 77.8% | SK-OV-3 ovarian 104% | IGROV1 ovarian 67% | OVCAR-3 ovarian 110% | HS 578T breast 97.8% | NCI/ADR-RES ovarian 95.8%

Clc1ccc2c(c1)C(Br)c1cc(Cl)cc(Cl)c1-2 (stereo unspecified)
active: SR leukemia -4.33%
inactive: OVCAR-8 ovarian 101% | OVCAR-5 ovarian 84.4% | OVCAR-4 ovarian 88.5% | SK-OV-3 ovarian 80% | IGROV1 ovarian 57.1% | OVCAR-3 ovarian 91.7% | HS 578T breast 65.1% | NCI/ADR-RES ovarian 96.1%

COc1cccc(CCN2C(=O)CCC3=C2CCC3=O)c1
inactive: SR leukemia 102% | OVCAR-8 ovarian 108% | OVCAR-5 ovarian 104% | OVCAR-4 ovarian 104% | SK-OV-3 ovarian 102% | IGROV1 ovarian 103% | OVCAR-3 ovarian 114% | HS 578T breast 130% | NCI/ADR-RES ovarian 104%

NC(=NCCCCCCN=C(N)/N=C(\N)Nc1ccc(Cl)cc1)/N=C(\N)Nc1ccc(Cl)cc1
active: SK-OV-3 ovarian 2.57% | IGROV1 ovarian -24.1%
inactive: SR leukemia 25.1% | OVCAR-8 ovarian 17.6% | OVCAR-5 ovarian 28.7% | OVCAR-4 ovarian 21.4% | OVCAR-3 ovarian 17% | HS 578T breast 18.1% | NCI/ADR-RES ovarian 46.8%

COc1ccc(/C=C2/SC(=Nc3c(C)nn(-c4ccccc4)c3N)NC2=O)cc1
active: OVCAR-3 ovarian -28.9%
inactive: SR leukemia 14.9% | OVCAR-8 ovarian 70.2% | OVCAR-5 ovarian 76.2% | OVCAR-4 ovarian 51.9% | SK-OV-3 ovarian 54.2% | IGROV1 ovarian 27.2% | HS 578T breast 31.7% | NCI/ADR-RES ovarian 42%

O=C1NC(=S)S/C1=C\c1cc(Br)ccc1O
inactive: SR leukemia 95.7% | OVCAR-8 ovarian 103% | OVCAR-5 ovarian 91.6% | OVCAR-4 ovarian 115% | SK-OV-3 ovarian 91.3% | IGROV1 ovarian 110% | OVCAR-3 ovarian 103% | NCI/ADR-RES ovarian 102%

CN(C)c1ncnc2c1ncn2C1CCCCO1 (stereo unspecified)
inactive: SR leukemia 87.7% | OVCAR-8 ovarian 107% | OVCAR-5 ovarian 104% | OVCAR-4 ovarian 104% | SK-OV-3 ovarian 107% | IGROV1 ovarian 112% | OVCAR-3 ovarian 113% | NCI/ADR-RES ovarian 108%

NS(=O)(=O)c1ccc(-n2ncc3c(N/N=C/c4ccccc4)ncnc32)cc1
inactive: SR leukemia 50.8% | OVCAR-8 ovarian 55.5% | OVCAR-5 ovarian 97.2% | OVCAR-4 ovarian 54.3% | SK-OV-3 ovarian 107% | IGROV1 ovarian 76.5% | OVCAR-3 ovarian 99.9% | HS 578T breast 113% | NCI/ADR-RES ovarian 87.6%

Nc1ccc2c(c1)C(=O)c1cc(Cl)c(Cl)cc1-2
inactive: SR leukemia 82% | OVCAR-8 ovarian 92.3% | OVCAR-5 ovarian 95.9% | OVCAR-4 ovarian 89.9% | SK-OV-3 ovarian 97.9% | IGROV1 ovarian 94.6% | OVCAR-3 ovarian 110% | NCI/ADR-RES ovarian 97.3%

C(=C1c2ccccc2-c2ccccc21)c1ccccn1
inactive: SR leukemia 22.6% | OVCAR-8 ovarian 93.4% | OVCAR-5 ovarian 87.3% | OVCAR-4 ovarian 70.7% | SK-OV-3 ovarian 95.5% | IGROV1 ovarian 74.1% | OVCAR-3 ovarian 53.1% | HS 578T breast 65.4% | NCI/ADR-RES ovarian 31.1%

CCOC(=O)/C=C1/SC(=Nc2ccc(C#N)cc2)N(Cc2ccco2)C1=O
active: SR leukemia 0.973%
inactive: OVCAR-8 ovarian 54.2% | OVCAR-5 ovarian 37.4% | OVCAR-4 ovarian 51.2% | SK-OV-3 ovarian 91.7% | IGROV1 ovarian 26.3% | OVCAR-3 ovarian 17.9% | HS 578T breast 65.4% | NCI/ADR-RES ovarian 40.9%

Nc1ccc2c(c1)Cc1cc(Cl)c(Cl)cc1-2
active: OVCAR-3 ovarian 7.25%
inactive: SR leukemia 70.4% | OVCAR-8 ovarian 86.4% | OVCAR-5 ovarian 82.6% | OVCAR-4 ovarian 78.6% | SK-OV-3 ovarian 69.1% | IGROV1 ovarian 89.1% | HS 578T breast 67.9% | NCI/ADR-RES ovarian 62.9%

CCOC(CNCc1cc(C)c2[nH]c3ccccc3c2c1C)OCC
inactive: SR leukemia 77.4% | OVCAR-8 ovarian 89.5% | OVCAR-5 ovarian 99.3% | OVCAR-4 ovarian 58.7% | SK-OV-3 ovarian 93.1% | IGROV1 ovarian 83.9% | OVCAR-3 ovarian 83.9% | HS 578T breast 84.6% | NCI/ADR-RES ovarian 77.2%

O=C(O)c1ccc2cccnc2c1O
inactive: OVCAR-8 ovarian 13.6% | OVCAR-5 ovarian 24.2% | OVCAR-4 ovarian 17.7%
active: SR leukemia 5.47% | SK-OV-3 ovarian -10.7% | IGROV1 ovarian 5.01% | OVCAR-3 ovarian 1.49% | NCI/ADR-RES ovarian -1.54%

N#CC1c2ccccc2C=CN1C(=O)N(c1ccccc1)c1ccccc1 (stereo unspecified)
active: SR leukemia 1.1% | OVCAR-3 ovarian -34.3%
inactive: OVCAR-8 ovarian 76% | OVCAR-5 ovarian 107% | OVCAR-4 ovarian 77% | SK-OV-3 ovarian 110% | IGROV1 ovarian 13.5% | HS 578T breast 52.9% | NCI/ADR-RES ovarian 96.2%

NC(=N\N=C/Cc1ccccc1)/C(N)=N\N=C\Cc1ccccc1
inactive: SR leukemia 81.5% | OVCAR-8 ovarian 107% | OVCAR-5 ovarian 98.8% | OVCAR-4 ovarian 100% | SK-OV-3 ovarian 113% | IGROV1 ovarian 119% | OVCAR-3 ovarian 110% | HS 578T breast 105% | NCI/ADR-RES ovarian 103%

O=C1OC2(c3ccccc31)c1ccccc1-c1ccccc12
inactive: SR leukemia 41.4% | OVCAR-8 ovarian 101% | OVCAR-5 ovarian 88.4% | OVCAR-4 ovarian 82.9% | SK-OV-3 ovarian 91.7% | IGROV1 ovarian 90.6% | OVCAR-3 ovarian 93.6% | HS 578T breast 83.4% | NCI/ADR-RES ovarian 90.8%

O=C(O)CNC(=O)C1(N2C(=O)c3ccccc3C2=O)CCCC1
inactive: SR leukemia 99.3% | OVCAR-8 ovarian 104% | OVCAR-5 ovarian 101% | OVCAR-4 ovarian 99.4% | SK-OV-3 ovarian 111% | IGROV1 ovarian 119% | OVCAR-3 ovarian 139% | NCI/ADR-RES ovarian 110%

Nc1ccc(N=Nc2ccccc2)cc1[N+](=O)[O-]
inactive: SR leukemia 93.2% | OVCAR-8 ovarian 94.7% | OVCAR-5 ovarian 110% | OVCAR-4 ovarian 71.5% | SK-OV-3 ovarian 97.9% | IGROV1 ovarian 62.9% | OVCAR-3 ovarian 102% | HS 578T breast 139% | NCI/ADR-RES ovarian 95.9%

COC(=O)C1(NC(=O)CNC(=O)OCc2ccccc2)CCCC1
inactive: SR leukemia 100% | OVCAR-8 ovarian 106% | OVCAR-5 ovarian 103% | OVCAR-4 ovarian 98.3% | SK-OV-3 ovarian 111% | IGROV1 ovarian 115% | OVCAR-3 ovarian 149% | HS 578T breast 131% | NCI/ADR-RES ovarian 111%
